# Measurements as given in PubChem BioAssay (NCATS).
# Inconclusive results are not listed. Values without a mark were called inactive. Calls follow the shape of the dose curve; as a rule, active = well fitted curve in either direction with a large enough effect (not every such curve was filed as active); inconclusive = small, poorly fitted or top-dose-only effect, or another doubt; inactive = flat fitted curve, though single readings scatter.
# Test: NFAT Signaling Pathway (AID 444)
# Details: Jurkat NFAT-bla M1, carbachol, beta-lactamase ratio, 5 h; at 7.69 µM (top of the series) unless noted
# Excerpt: NCGC Assay Overview: The nuclear factor of activated T cells (NFAT) family of transcription factors has been found primarily in most immune system cells and some other non-immune cells. NFAT plays the immunomodulatory role, primarily in T-cell activation and differentiation. NFAT target genes are also involved in the regulation of apoptosis and differentiation in non-immune cell types. The NFAT sequence was engineered to the upstream of the ?-lactamase reporter gene and transfected into Jurkat cells with co-transfection of muscarinic receptor1 [provided by Invitrogen Corp]. When an extracellular stimulus, such as carbachol, binds to the GPCR M1 receptor, it stimulates a signaling cascade that activates NFAT response element and ?-lactamase expression by phosphorylating the NFAT binding protein. This cell based ?-lactamase reporter gene assay can accurately monitor any changes occurring along the NFAT pathway, and can be used for screening small molecule inhibitor or activator upon activation by carbachol EC50 concentration. A small molecular library were screened in a titration series resulting in AC50s (can be either IC50s or EC50s).
# NCGC Assay Protocol Summary: The cells were prepared in RPMI 1640 medium containing 0.1% dialyzed FBS and 25 mM HEPES at 1.6 x 10^6cell/ml. The assay was performed in 1536-well plate format as follows: 5 ul of cell preparation 23 nl of compounds 1ul of carbachol (final concentration 1 uM) Briefly centrifuge the plates and incubate at 37 °C for 5 hours 1 ul of CCF4 dye mixture Incubate the plates at RT for 1 hour Read the plate in EnVision plate reader (Ex= 405nm, and Em1=460nm and Em2=530nm). The %Activity was determined from the ratio of 460nm/530nm. Data normalization and AC50 calculations were accomplished using GeneData software.
# % is scaled to controls: 0 for no effect and ±100 for the full control effect.
row,Compound,"activity change, negative = inhibition [%]"
1,N#Cc1cccc(NC(=O)N2CCC3(CC2)CCN(C(=O)c2ccco2)CC3)c1,-8.92
2,O=C(c1cccc(F)c1)N1CCC2(CC1)CCN(c1ccccc1)CC2,-2.46
3,CC(=O)NCCNc1ncnc2ccc(-c3cccc(NS(C)(=O)=O)c3)cc12,7.81
4,COCCNc1cc(-c2ccccc2CN(C)C)ncn1,-0.403
5,COc1ncc2nc(-c3cc(F)cc(F)c3)c(=O)n(CCC#N)c2n1,-5.52
6,Cn1cc(-c2nc3cnc(Oc4cccc(Cl)c4)nc3n(CCC#N)c2=O)c2ccccc21,21.5
7,COCC(=O)N1CCC[C@@]2(CCN(C(=O)Nc3ccc(OC)cc3)C2)C1,11.4
8,O=c1cnc2cnc(Nc3ccccc3)nc2n1C1CC1,-2.7
9,COCC(=O)N1CCC2(CC1)CN(Cc1ccc(C#N)cc1)C2,-16.7
10,COCC(=O)N1CCC2(CC1)CN(C(c1ccccc1)c1ccccc1)C2,11.6
11,Cc1nc2cnc(N3CCOCC3)nc2n(CCC#N)c1=O,-9.52
12,COc1ccc(-n2c(=O)cnc3cnc(N4CCOCC4)nc32)cc1,1.82
13,CS(=O)(=O)N1CCC2(CCN(C(=O)Nc3cccc(C#N)c3)CC2)CC1,16.4
14,COCC(=O)N1CCC2(CCCN(Cc3cc(C(F)(F)F)cc(C(F)(F)F)c3)C2)CC1,-0.717
15,CCNc1ncc2nc(C)c(=O)n(-c3ccc(OC)cc3)c2n1,14.3
16,Cc1cccc(CNc2ncnc3ccc(-c4ccoc4)cc23)c1,-14.2
17,Cc1ccccc1-c1nc(NCc2cccs2)c2ccccc2n1,-9.98
18,Cn1c(=O)cnc2cnc(OCc3ccccc3)nc21,0.699
19,O=C(c1ccco1)N1CCC2(CC1)CN(c1ccccc1)C2,28.4
20,CS(=O)(=O)Nc1cccc(-c2cncnc2Nc2ccc(F)cc2)c1,26

row,Compound,"activity change, negative = inhibition [%]"
1,O=C(Nc1ccccc1)N1CC2(CCN(C(=O)c3ccco3)CC2)C1,3.9
2,N#CCCn1c(=O)c(-c2cc(F)cc(F)c2)nc2cnc(OCc3ccccc3)nc21,-0.0706
3,CS(=O)(=O)N1CCC2(CCCN(c3ccccn3)C2)CC1,4.17
4,COCCNc1nc(-c2ccccc2Cl)nc2ccccc12,7.18
5,COc1ccccc1CN1CC[C@@]2(CCCN(C(C)=O)C2)C1,19.3
6,COCCn1c(=O)c(C)nc2cnc(N(C)C)nc21,13.3
7,O=c1c(-c2cc(F)cc(F)c2)nc2cnc(N3CCOCC3)nc2n1C1CC1,6.75
8,COCCn1c(=O)c(-c2ccc(Cl)cc2)nc2cnc(OC)nc21,0.766
9,O=C(c1ccncc1)N1CCC2(CC1)CCN(c1cccc(-c3ccccc3)c1)CC2,4.67
10,Cc1nc2cnc(N3CCOCC3)nc2n(C[C@H]2CCCO2)c1=O,-4.93
11,O=c1c(-c2ccc(Cl)cc2)nc2cnc(N3CCOCC3)nc2n1C[C@H]1CCCO1,-5.22
12,COCCNc1ccnc(-c2ccccc2C(F)(F)F)n1,9.65
13,CNc1nc(-c2ccc3c(c2)OCO3)nc2ccccc12,1.91
14,Cc1cnc(CNc2ncncc2-c2cccc(C#N)c2)cn1,1.24
15,O=C(c1csnn1)N1CCC2(CC1)CN(c1ccccn1)C2,-19.4
16,COCC(=O)N1CCC[C@@]2(CCN(C(=O)Nc3cccc(C#N)c3)C2)C1,-2.97
17,O=C(c1csnn1)N1CCC[C@@]2(CCN(c3ccccn3)C2)C1,-7.38
18,O=C(Nc1cccc(F)c1)N1CC[C@@]2(CCCN(C(=O)c3ccco3)C2)C1,-0.255
19,COC(=O)N1CCC2(CC1)CN(C(=O)Nc1cccc(C#N)c1)C2,6.57
20,Cc1noc(C)c1C(=O)N1CCC2(CCN(C(=O)NC(C)C)CC2)CC1,5.4
